Experimental data reported in ChEMBL document CHEMBL3988442, “University of Dundee, Small-Polar-MMV Screening Library” (2021).
For some of these results: Potency and affinity values are given separately.

Columns and labels:
Design in all cases: scale not given: direction of the effect not stated beside the values
[1] = target: Protein translocase subunit SecA (Escherichia coli (strain K12)) (UniProt P10408); assay: Assay to Identify E. coli SecA ATPase Inhibitors; assay type: functional; conditions: 30 µM
Chain of Protein translocase subunit SecA (Escherichia coli (strain K12)) (P10408 whole entry): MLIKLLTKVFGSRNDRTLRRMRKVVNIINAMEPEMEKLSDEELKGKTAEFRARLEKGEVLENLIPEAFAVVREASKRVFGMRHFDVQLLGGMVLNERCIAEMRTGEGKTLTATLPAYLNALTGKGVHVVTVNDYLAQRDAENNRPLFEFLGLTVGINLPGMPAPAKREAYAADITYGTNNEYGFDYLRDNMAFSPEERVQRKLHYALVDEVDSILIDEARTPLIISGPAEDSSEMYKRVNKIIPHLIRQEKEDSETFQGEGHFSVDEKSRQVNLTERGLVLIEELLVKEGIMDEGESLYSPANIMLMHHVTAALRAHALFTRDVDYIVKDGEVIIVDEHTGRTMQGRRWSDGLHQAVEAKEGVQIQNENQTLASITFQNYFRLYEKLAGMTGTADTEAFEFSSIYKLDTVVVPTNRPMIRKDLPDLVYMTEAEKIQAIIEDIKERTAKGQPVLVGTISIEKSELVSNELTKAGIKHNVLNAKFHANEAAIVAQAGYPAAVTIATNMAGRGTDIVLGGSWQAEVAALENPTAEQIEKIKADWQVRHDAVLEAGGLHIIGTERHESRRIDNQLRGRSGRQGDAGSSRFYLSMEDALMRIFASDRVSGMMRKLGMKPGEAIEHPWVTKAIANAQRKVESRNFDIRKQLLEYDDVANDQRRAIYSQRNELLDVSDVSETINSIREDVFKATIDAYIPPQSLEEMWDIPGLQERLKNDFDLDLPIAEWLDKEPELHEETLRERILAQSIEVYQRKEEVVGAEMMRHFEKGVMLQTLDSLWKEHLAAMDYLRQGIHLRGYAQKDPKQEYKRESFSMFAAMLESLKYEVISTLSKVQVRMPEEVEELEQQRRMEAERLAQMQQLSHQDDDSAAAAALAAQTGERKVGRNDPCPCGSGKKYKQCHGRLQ

[2] = target: T1, Ubiquitin-activating enzyme e1, putative (Leishmania donovani (strain BPK282A1)) (UniProt E9BSI1); assay: Leishmania donovani Ubiquitin Activating Enzyme (LdE1); assay type: functional; conditions: 30 µM
T1 sequence (whole entry): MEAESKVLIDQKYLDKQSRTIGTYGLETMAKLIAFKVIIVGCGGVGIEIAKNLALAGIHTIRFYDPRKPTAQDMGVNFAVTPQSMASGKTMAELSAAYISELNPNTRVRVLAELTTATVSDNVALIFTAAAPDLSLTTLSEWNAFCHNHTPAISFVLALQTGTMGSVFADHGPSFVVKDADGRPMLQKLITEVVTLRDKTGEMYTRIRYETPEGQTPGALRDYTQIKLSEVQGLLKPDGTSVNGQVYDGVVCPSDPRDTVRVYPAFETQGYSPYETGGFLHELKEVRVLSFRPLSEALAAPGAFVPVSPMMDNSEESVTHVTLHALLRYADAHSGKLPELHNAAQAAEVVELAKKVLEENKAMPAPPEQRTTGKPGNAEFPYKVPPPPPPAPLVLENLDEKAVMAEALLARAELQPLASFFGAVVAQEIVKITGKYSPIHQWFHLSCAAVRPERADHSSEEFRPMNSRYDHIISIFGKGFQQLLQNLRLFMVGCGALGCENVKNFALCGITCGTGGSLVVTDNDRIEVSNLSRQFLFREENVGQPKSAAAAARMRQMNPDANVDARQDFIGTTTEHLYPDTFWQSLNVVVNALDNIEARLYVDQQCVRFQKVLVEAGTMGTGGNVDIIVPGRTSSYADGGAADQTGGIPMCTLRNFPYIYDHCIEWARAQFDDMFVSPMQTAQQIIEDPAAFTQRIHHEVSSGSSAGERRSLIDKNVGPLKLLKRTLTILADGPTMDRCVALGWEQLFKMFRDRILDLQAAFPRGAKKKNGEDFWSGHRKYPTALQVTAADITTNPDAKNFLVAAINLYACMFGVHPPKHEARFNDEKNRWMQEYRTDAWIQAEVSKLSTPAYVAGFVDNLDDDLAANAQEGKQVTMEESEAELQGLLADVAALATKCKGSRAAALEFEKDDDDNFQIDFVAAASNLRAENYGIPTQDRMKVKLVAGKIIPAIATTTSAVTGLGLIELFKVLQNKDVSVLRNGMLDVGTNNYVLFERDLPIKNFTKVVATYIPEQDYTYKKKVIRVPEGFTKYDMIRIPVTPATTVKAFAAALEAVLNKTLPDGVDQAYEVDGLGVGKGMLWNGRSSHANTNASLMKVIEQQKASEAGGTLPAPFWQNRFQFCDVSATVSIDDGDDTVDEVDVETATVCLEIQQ

[3] = target: AMP-activated protein kinase, AMPK (Homo sapiens) (UniProt P54646+O43741+P54619+Q9UGJ0+Q9Y478+Q13131+Q9UGI9); assay: AMP-dependent Kinase enzyme assay. An in vitro enzyme assay that detects ADP turnover that is directly proportional to AMPK activity. This uses naive AMPK that is activated during the assay with MK-8722; assay type: functional; conditions: 30 µM
[4] = target: Sialic acid-binding Ig-like lectin 9 (Homo sapiens) (UniProt Q9Y336); assay: Hs-Siglec9 ALPHAscreen SOP 20170721; conditions: 10 µM
Chain of Sialic acid-binding Ig-like lectin 9 (Homo sapiens) (Q9Y336 whole entry): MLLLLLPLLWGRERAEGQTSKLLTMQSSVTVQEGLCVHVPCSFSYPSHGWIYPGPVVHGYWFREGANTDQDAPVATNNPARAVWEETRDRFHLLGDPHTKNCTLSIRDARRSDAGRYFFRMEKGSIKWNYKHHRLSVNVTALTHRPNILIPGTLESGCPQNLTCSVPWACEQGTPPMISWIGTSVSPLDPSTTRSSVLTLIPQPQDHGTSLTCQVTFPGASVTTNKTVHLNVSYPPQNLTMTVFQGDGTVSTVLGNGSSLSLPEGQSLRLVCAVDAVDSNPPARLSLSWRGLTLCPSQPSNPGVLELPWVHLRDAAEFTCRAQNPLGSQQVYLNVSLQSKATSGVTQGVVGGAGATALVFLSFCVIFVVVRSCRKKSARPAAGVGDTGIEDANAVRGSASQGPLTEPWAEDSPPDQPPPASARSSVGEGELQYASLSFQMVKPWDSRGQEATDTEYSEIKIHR

Trypanosoma cruzi = assay: Trypanosoma cruzi phosphomannomutase and mannose-1-phosphate guanylyltransferase assay; assay type: functional; conditions: 10 µM
[5] = target: T2, Arginase-2, mitochondrial (Homo sapiens) (UniProt P78540); assay: in vitro enzyme assay to detect the production of urea directly proportional to the activity of Arginase II; assay type: functional; conditions: 33.3 µM; note: in the data most compounds retested in dose-response had high values
T2 sequence (whole entry): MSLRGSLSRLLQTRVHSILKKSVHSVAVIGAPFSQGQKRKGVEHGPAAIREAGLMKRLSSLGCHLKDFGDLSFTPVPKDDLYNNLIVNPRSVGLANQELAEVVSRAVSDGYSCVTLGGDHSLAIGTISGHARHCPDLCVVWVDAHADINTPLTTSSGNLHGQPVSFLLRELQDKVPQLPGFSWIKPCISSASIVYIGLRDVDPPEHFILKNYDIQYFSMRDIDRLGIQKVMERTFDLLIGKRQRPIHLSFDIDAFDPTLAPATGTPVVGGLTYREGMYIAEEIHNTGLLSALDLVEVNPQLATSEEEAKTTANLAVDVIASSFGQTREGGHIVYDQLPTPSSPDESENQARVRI

[6] = target: T3, Proteasome subunit beta (Trypanosoma cruzi) (UniProt O96673); assay: Trypanosoma cruzi proteasome chymotrypsin-like activity (TcProtChymo) assay.; note: in the data most compounds retested in dose-response had high values; assay type: functional; conditions: 9.37 µM
T3 sequence (whole entry): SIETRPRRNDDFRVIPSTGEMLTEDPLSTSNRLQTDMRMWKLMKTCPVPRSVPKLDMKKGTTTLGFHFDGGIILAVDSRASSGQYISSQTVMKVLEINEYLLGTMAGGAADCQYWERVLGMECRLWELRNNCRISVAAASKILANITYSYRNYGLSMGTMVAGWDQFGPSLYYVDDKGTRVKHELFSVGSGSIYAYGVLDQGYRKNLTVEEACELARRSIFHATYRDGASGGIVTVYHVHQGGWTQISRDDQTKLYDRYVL

Homo sapiens = organism: Homo sapiens; assay: To identify inhibition of the IFN signalling (Jak-Stat) pathway via expression of an eGFP reporter gene under the control of an IFN-stimulated response element (ISRE) containing MxA promoter.; assay type: functional; conditions: 30 µM
[7] = target: T4, Tyrosyl-tRNA synthetase, putative (Trypanosoma cruzi (strain CL Brener)) (UniProt Q4DSP6); assay: Trypanosoma cruzi tyrosyl tRNA synthetase (TcYRS) _High Tyrosine SOP; assay type: functional; conditions: 30 µM; note: in the data most compounds retested in dose-response had high values
T4 sequence (whole entry): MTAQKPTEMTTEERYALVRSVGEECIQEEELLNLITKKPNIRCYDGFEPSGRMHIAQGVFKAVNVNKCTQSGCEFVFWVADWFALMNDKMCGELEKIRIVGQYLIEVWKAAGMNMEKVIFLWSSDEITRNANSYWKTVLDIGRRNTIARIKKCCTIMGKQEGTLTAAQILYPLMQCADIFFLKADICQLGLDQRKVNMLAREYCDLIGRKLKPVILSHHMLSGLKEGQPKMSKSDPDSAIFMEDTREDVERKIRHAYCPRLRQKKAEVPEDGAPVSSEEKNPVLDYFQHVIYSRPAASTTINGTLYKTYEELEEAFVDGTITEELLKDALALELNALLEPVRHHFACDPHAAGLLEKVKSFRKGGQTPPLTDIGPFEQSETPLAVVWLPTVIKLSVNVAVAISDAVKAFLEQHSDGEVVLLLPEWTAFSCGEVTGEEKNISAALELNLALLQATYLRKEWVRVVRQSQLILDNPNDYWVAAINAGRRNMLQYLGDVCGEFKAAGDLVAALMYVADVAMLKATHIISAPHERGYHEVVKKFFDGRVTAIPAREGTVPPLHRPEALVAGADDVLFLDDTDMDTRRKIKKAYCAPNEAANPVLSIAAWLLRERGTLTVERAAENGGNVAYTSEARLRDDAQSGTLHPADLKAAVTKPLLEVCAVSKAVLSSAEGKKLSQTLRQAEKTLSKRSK

[8] = target: T4, Tyrosyl-tRNA synthetase, putative (Trypanosoma cruzi (strain CL Brener)); assay: Trypanosoma cruzi tyrosyl tRNA synthetase (TcYRS) SOP; assay type: functional; conditions: 30 µM
[9] = target: Chromo domain-containing protein 1 (Saccharomyces cerevisiae (strain ATCC 204508 / S288c) (Baker's yeast)) (UniProt P32657); assay: ScCHD-1 Enzyme Inhibition Assay; assay type: functional; conditions: 30 µM; note: in the data most compounds retested in dose-response had high values
Chain of Chromo domain-containing protein 1 (Saccharomyces cerevisiae (strain ATCC 204508 / S288c) (Baker's yeast)) (P32657 whole entry, the tested form may be a part): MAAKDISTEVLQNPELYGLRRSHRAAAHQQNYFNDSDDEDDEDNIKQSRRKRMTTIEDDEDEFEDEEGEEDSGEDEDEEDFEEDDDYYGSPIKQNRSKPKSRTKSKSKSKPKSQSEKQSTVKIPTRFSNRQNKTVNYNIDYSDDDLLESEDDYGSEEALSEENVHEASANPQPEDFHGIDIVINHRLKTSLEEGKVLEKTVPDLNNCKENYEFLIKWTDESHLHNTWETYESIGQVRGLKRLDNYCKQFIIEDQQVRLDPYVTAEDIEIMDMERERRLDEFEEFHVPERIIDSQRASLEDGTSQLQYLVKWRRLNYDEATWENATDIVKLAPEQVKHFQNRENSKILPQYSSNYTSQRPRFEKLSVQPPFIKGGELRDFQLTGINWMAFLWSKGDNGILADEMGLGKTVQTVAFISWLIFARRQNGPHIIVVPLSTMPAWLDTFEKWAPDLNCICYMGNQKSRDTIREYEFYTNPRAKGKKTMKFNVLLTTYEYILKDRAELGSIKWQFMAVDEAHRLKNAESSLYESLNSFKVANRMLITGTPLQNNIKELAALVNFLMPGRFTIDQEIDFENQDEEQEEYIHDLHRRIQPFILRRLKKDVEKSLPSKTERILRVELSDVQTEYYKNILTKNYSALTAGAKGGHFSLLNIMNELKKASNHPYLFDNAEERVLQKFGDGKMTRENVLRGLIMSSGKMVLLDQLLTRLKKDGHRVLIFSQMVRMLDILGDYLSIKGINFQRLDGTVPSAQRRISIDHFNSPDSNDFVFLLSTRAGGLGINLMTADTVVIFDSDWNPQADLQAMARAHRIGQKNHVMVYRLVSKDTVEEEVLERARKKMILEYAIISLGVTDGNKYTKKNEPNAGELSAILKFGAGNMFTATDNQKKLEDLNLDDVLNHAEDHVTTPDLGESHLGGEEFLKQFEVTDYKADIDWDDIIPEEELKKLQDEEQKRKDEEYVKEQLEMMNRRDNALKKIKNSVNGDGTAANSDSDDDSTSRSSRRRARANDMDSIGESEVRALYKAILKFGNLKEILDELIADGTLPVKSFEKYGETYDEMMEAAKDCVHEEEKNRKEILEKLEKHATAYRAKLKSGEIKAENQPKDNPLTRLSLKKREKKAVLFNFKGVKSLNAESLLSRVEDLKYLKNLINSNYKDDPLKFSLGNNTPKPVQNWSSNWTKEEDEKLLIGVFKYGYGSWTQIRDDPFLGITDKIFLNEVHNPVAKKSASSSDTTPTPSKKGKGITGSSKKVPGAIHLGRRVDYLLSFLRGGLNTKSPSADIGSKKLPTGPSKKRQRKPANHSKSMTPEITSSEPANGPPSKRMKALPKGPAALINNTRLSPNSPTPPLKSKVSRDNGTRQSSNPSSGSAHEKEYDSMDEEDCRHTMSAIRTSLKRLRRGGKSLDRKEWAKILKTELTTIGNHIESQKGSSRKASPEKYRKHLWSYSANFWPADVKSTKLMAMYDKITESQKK

Structure (SMILES)	Percent Effect [1]	Percent Effect [2]	Percent Effect [3]	Percent Effect [4]	Percent Effect (Trypanosoma cruzi)	Percent Effect [5]	Percent Effect [6]	Percent Effect (Homo sapiens)	Percent Effect [7]	Percent Effect [8]	Percent Effect [9]
O=C(NCc1cc[nH]n1)N1CCCCC(N2CCCC2)C1 (stereo not given)	-3.54%	-10.5%	-9.14%	11.7%	6.44%	2.16%	1.27%	7.32%	7.39%	23.5%	3.8%
Cc1ccc(NC(=O)N2CCC(NC(=O)c3ccc(C)o3)CC2)cc1	-4.11%	15.6%	3.14%	4.46%	2.45%	0.632%	6.39%	8.38%	8.57%	23.5%	-10.9%
CC(=O)c1cccc(OCCCC(=O)NCC2CCCN2C)c1 (stereo not given)	-3.97%	13.2%	-2.69%	14.8%	3.57%	0%	11.7%	6.04%	10.3%	21.9%	-9.7%
CN(C)C(=O)COCc1cncc2c1CCN(Cc1nccn1C)C2	-2.93%	7.79%	3.61%	17.4%	7.18%	-106%	3%	20.9%	6.45%	13.6%	0.222%
CCC1CN(C(=O)c2ccc(=O)[nH]c2)CCC(=O)N1Cc1ccccc1 (stereo not given)	-1.75%	4.17%	-3.51%	-12.5%	-3.21%	3.09%	14%	14.1%	0%	2.56%	-2.44%
Cc1cccc2nc(C(=O)N3CCC(Nc4cccnn4)CC3)cn12	-4.19%	5.2%	2.91%	37.9%	-0.0979%	-1.47%	8.16%	3.1%	0%	9.41%	-18.7%
O=C(NCCOc1ncc(Cl)cc1Cl)c1ccncc1F	-4.54%	2.7%	2.46%	-3.73%	5.08%	-2.08%	17.8%	8.71%	5.94%	8.54%	-7.35%
COc1ccc(-c2cnc(CN3CCn4c(C)nnc4C3)o2)cc1	-8.18%	5.26%	-2.37%	6.41%	10.9%	-3.06%	7.18%	11.6%	6.37%	19.5%	-14.7%
Cc1cc(NC(=O)NCCc2ccsc2)n(C)n1	-0.993%	15.3%	-5.89%	15.8%	0.291%	-0.883%	20.7%	-9.26%	1.05%	10.3%	85%
CCc1nnc2n1CCN(Cc1ccc(C(=O)N3CCCC3)cc1)C2	-2.96%	13.5%	2.51%	-7.2%	-2.69%	-4.25%	12.8%	17.1%	6.93%	15.8%	-4.5%
CC(C)Oc1ncccc1CNC(=O)C1CCCN(C(=O)C2CC2)C1 (stereo not given)	-5.21%	5.26%	-7.89%	-1.61%	-4.89%	0%	7.52%	24.1%	2.45%	7.32%	-4.9%
CCCC(=O)N1CC[C@@H]2[C@H](CC1)N(Cc1cccnc1)CCS2(=O)=O	-8.11%	5.41%	3.63%	-1.04%	-0.586%	2.5%	6.85%	0.118%	8.91%	8.54%	-3.88%
CC(C)C(NC(=O)NCCNc1ccccn1)c1cccs1 (stereo not given)	-6.06%	18.2%	-14.7%	6.36%	-0.187%	4.98%	10.8%	8.29%	9.71%	26.8%	-7.99%
CCSCC(C)NCc1nncn1C1CCCCC1 (stereo not given)	-0.842%	6.94%	-1.51%	-1.31%	2.23%	0.883%	16%	-2.28%	11.6%	20.5%	-4.13%
Cn1ccnc1CN1C[C@@H](CN2CCC(CO)CC2)[C@@H](CO)C1	-7.42%	5.41%	-7.54%	7.63%	6.37%	-1.43%	17.4%	7.57%	1.59%	14.6%	-5.25%
Cc1nc(NC(=O)CNC(=O)c2c(F)cccc2Cl)n[nH]1	-5.26%	13.2%	2.15%	2.44%	3.21%	-3.55%	9.11%	3.8%	1.06%	7.79%	-1.65%
O=C1CCCCN1c1cccc(CNC2CCCC2)c1	-1.28%	0%	5.47%	3.26%	2.06%	2.74%	8.49%	-9.59%	2.86%	7.06%	-7.72%
Cc1cn2nc(N3CCCC3Cn3nc(C)cc3C)sc2n1 (stereo not given)	-2.86%	6.33%	3.5%	0.585%	1.74%	-0.645%	9.43%	19.6%	4.17%	7.59%	-20%
CCCn1c(C)cc(C(=O)CN2C(=O)c3ccccc3CS2(=O)=O)c1C	2.47%	-18.9%	-2.92%	7.94%	0%	1.91%	14.7%	21.2%	-10.1%	0%	8.3%
CN(C)c1ccc(CC(=O)N[C@@H]2CCNC[C@H]2O)cc1	-6.67%	5.41%	-14.5%	7.45%	2.05%	0.744%	-1.46%	-17.6%	7.53%	11.1%	-2.77%
